Mtb hypoxia inh = reduces hypoxia-regulated biosensor signal in M. tuberculosis. fluorescence inhibition, % (test concentration not listed). M. tuberculosis hypoxia-regulated fluorescent reporter, fluorescence. hit rate 0.1% among 300,000; in the data active means fluorescence inhibition mostly above about 23%, no sharp cut-off; inactive means mostly below about 17%
FadD28 FP inh = blocks FadD28 binding to the bisubstrate probe; fluorescence polarization; inhibition, % at 12.5 µM; hit rate 0.22% among 360,000; AID 588549; in the data active means inhibition above about 8.5%, passing the limit was not always enough
Rv3671c inh = inhibitors of M. tuberculosis serine protease Rv3671c; AID 2606; hit rate 0.048% among 320,000; inhibition, % at 5.96 µM; in the data active means inhibition above about 38%;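 further: extracellular domain of Rv3671c used as enzyme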
RecA splice inh = Mtb RecA intein splicing inhibition | P9WHJ3 | cell-free RecA intein splicing, fluorescence | inhibition, % (concentration not given with the values) | hit rate 0.75% among 290,000 | AID 2221; in the data active means inhibition above about 30%
Target sequence (P9WHJ3 whole entry, looked up, canonical isoform): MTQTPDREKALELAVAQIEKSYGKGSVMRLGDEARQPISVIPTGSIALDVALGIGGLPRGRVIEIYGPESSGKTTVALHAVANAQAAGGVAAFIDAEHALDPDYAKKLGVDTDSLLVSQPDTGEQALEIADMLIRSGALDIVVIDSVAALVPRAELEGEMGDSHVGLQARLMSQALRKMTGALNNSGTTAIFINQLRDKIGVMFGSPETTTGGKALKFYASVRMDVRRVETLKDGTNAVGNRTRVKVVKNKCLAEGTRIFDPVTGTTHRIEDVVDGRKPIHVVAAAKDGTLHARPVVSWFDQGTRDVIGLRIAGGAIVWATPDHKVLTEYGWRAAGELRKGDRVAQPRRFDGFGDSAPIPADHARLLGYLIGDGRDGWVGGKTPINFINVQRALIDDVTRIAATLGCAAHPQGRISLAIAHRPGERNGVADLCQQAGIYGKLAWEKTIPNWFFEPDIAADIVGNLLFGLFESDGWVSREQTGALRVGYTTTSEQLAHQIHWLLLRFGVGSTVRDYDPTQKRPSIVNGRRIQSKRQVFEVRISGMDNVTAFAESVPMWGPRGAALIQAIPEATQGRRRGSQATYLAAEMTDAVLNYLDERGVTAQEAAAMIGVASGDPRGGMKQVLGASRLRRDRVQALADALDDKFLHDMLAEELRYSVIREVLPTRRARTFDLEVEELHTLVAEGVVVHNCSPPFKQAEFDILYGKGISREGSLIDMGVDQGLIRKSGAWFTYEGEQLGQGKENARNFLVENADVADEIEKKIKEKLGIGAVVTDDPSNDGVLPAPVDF
Mtb UGM inh = Mtb UDP-galactopyranose mutase inhibition; hit rate 0.06% among 320,000; inhibition, % at 10 µM; AID 504406; P9WIQ1; purified UGM, fluorescence polarization probe displacement; in the data active means inhibition above about 10%, passing the limit was not always enough
GFP chromophore = counter-screen: blocks GFP chromophore formation. shares compounds with RecA splice inh. cell-free GFP chromophore formation, fluorescence. EC50, µM. hit rate 83% among 2,100; call rule not given here
Numbers stand for hits; – = inactive; · = no result shown. Most compounds without a hit are left out; they make up all but 0.92% or so of the library.

SMILES | Mtb hypoxia inh | FadD28 FP inh | Rv3671c inh | RecA splice inh | Mtb UGM inh | GFP chromophore
COC(=O)CN1C(=O)C2(C(C#N)=C(N)Oc3c2c(C)nn3-c2ccccc2)c2ccccc21 (stereo not given) | – | – | – | 75 | – | 15
c1ccc(-c2nc(N3CCCCCC3)c3ccccc3n2)nc1 | · | – | – | 32 | – | –
Cc1ccc2c(c1)C1C(CO2)C(c2ccccc2)[C@]2(C)C(=O)Nc3ccccc3C(=O)N12 (stereo not given in full) | – | · | · | · | · | ·
COc1ccc(C2C=CCN(C(=O)NC34CC5CC(CC(C5)C3)C4)CC(=O)N2Cc2ccc(F)cc2)cc1 (stereo not given) | – | · | · | · | · | ·
COC(=O)C1=C(C)OC(N)=C(C#N)C1c1c(C)nn(-c2ccccc2)c1Cl (stereo not given) | – | – | – | – | – | ·
CCOC(=O)c1nc(C)n(-c2ccc(Cl)cc2)n1 | – | – | – | 49 | – | –
c1ccc(CCNCc2cccs2)cc1 | – | – | · | 33 | – | –
NC(=O)c1sc2nc3c(c(-c4ccco4)c2c1N)CCCC3 | – | – | – | – | – | ·
COc1ccccc1-n1nnnc1SCC(=O)NCC1CCCO1 (stereo not given) | – | – | – | – | – | ·
CC(=O)C1=C(O)C(=O)N(c2ccc(O)cc2)C1c1cccc([N+](=O)[O-])c1 (stereo not given) | – | – | – | – | – | ·
Cc1nn(Cc2ccccc2)c2c1C(c1ccc(Cl)cc1)C(C#N)=C(N)O2 (stereo not given) | – | – | – | 59.9 | – | 16.2
CCc1nnc(NS(=O)(=O)c2ccc(NC(=S)NC(=O)/C=C/c3ccc(C(C)C)cc3)cc2)s1 | – | – | – | 36.0 | – | 13.2
CC(=NNc1ccc(Cl)cc1)c1c(O)cc(C)oc1=O | – | · | · | · | · | ·
CC(C)[n+]1ccn(C2=C([O-])c3ccccc3C(=O)/C2=N\S(=O)(=O)c2ccccc2)c1 | – | – | – | 31 | – | 21
O=C(CCl)NC(=O)NC12CC3CC(CC(C3)C1)C2 | – | – | – | 59 | – | 29
COc1cc(NC(=O)OCc2ccccc2)c2ncccc2c1 | – | – | · | · | · | ·
O=[N+]([O-])c1cc(-c2ccc(C(=S)N3CCOCC3)o2)ccc1Cl | – | – | – | 31 | – | 18
CCC1=Nc2cc(C(=O)NCCN3CCCC3)ccc2Sc2ccccc21 | – | – | – | 38 | – | –
O=C(CCl)Oc1ccc2occ(C(=O)c3cccs3)c2c1 | – | – | – | 31.5 | – | 24.9
NC(Cc1ccc(O)cc1)c1nnc(C(CO)NC(=O)C2CCNCC2)o1 (stereo not given) | – | · | · | · | · | ·
CC(=O)N(Cc1ccc(F)cc1)C1=C(NCCc2ccccc2)C(=O)c2ccccc2C1=O | · | – | – | 77.5 | – | 11.2
O=C(Cc1cc(=O)[nH][nH]1)N/N=C/c1cccc(Cl)c1Cl | · | – | – | 94 | – | 11
CC(C)(C)c1[nH]nc2c1C(c1ccncc1)C(C#N)=C(N)O2 (stereo not given) | – | – | – | – | – | ·
COC(=O)CN1C(=O)C2(C(C#N)=C(N)Oc3n[nH]c(-c4cccs4)c32)c2ccccc21 (stereo not given) | · | – | – | – | – | ·
COC(=O)CN1C(=O)C2C(c3ccc(C)o3)N3C(=O)CN(CCO)C(=O)[C@@]3(Cc3ccccc3)C2C1=O (stereo not given in full) | – | · | · | · | · | ·
SMILES | Mtb hypoxia inh | FadD28 FP inh | Rv3671c inh | RecA splice inh | Mtb UGM inh | GFP chromophore
O=C(O)C1C(O)CCC2CN3CCc4c([nH]c5ccccc45)C3CC21 (stereo not given) | – | · | · | · | · | ·
CC(=NNC(=O)c1nnn(-c2nonc2N)c1CSc1ccc(Cl)cc1)c1cccnc1 | – | · | · | · | · | ·
Cn1cnc([N+](=O)[O-])c1S(=O)(=O)c1cccc(Cl)c1 | · | – | – | 60.6 | – | 26.9
O=C(O)c1ccc(NC2=C(Cl)C(=O)c3ccccc3C2=O)cc1 | – | – | – | 98 | – | 2.2
CSc1nc(-c2ccc(Cl)cc2)nn1C(=O)c1ccccc1 | – | – | – | – | – | ·
O=C(c1ccc(Oc2ccc(C(F)(F)F)cn2)cc1)N1CCN(c2ccccc2)CC1 | – | – | – | – | – | ·
COC(=O)c1cccc(C23CC4(C2)C(CN(Cc2ccc(C(F)(F)F)cc2)C4c2ccccc2)C3c2ccccc2)c1 (stereo not given) | – | · | · | · | · | ·
CCN(CC)c1ccc(/C=N/Nc2nc(C)cc(=O)[nH]2)c(O)c1 | · | – | – | 39 | – | –
COc1ccccc1-c1cc(C(F)(F)F)nc(S(=O)(=O)CCCC(=O)NC(C)C)n1 | · | – | – | – | – | ·
CC(=O)Nc1ccc(SCC(=O)c2c(N)n(Cc3ccccc3)c(=O)n(C)c2=O)cc1 | – | – | – | – | – | ·
CCOC(=O)c1cnc(-n2[nH]c(C)c(Cc3ccccc3)c2=O)[nH]c1=O | – | – | – | 33 | – | 34
CC(=O)c1cc(O)c2ccccc2c1O | – | – | – | 70.2 | – | 6.9
COc1ccccc1NC(=O)c1cnc(SCC(=O)NCC2CCCO2)n(C)c1=O (stereo not given) | – | – | – | 45 | – | –
CC(=NNC(=O)CSc1ccccn1)c1ccc([N+](=O)[O-])cc1 | – | · | · | · | · | ·
Cc1ccc(S(=O)(=O)Cc2cc(F)c([N+](=O)[O-])cc2[N+](=O)[O-])cc1 | · | – | – | 35 | – | 23
COc1ccccc1C=CC1=NC(=CC=Cc2ccccc2)C(=O)O1 | – | · | · | · | · | ·
COc1ccc(C2C3C(=O)N(C(C)(C)C)C(=O)C3[C@]3(Cc4ccccc4)C(=O)N(c4cccc(Cl)c4)C(=O)N23)cc1 (stereo not given in full) | – | · | · | · | · | ·
CS(=O)(=O)c1ccc(Sc2nc3ccccc3[nH]2)c([N+](=O)[O-])c1 | – | – | – | – | – | ·
COc1ccc(N2C(=O)C(Cl)=C(N3CCN(Cc4ccccc4)CC3)C2=O)cc1 | – | – | · | 69.0 | · | 7.11
C#CCOc1ccc(C=NO)cc1Cl | – | · | · | · | · | ·
CCCCCC(=O)O[C@]1(C(C)=O)CC[C@H]2[C@@H]3CCC4=CC(=O)CC[C@]4(C)[C@H]3CC[C@@]21C | · | – | – | 33 | – | –
NNc1n[nH]c(=S)n1N | · | – | – | 78 | – | –
CC(=O)n1cc(N(C(=O)CCl)c2ccccc2)c2ccccc21 | · | – | – | 85.5 | – | 4.41
CCOC(=O)C1C2COc3ccc(Cl)cc3C2N2C(=O)CNC(=O)[C@@]12C (stereo not given in full) | – | · | · | · | · | ·
NCCCCC(C(=O)N1CCNCC1)n1cc(C(N)CC(N)=O)nn1 (stereo not given) | – | · | · | · | · | ·
SMILES | Mtb hypoxia inh | FadD28 FP inh | Rv3671c inh | RecA splice inh | Mtb UGM inh | GFP chromophore
Cc1cc2c(c(=O)n1Cc1cccnc1)C(c1ccccc1)C(C#N)=C(N)O2 (stereo not given) | – | – | – | – | – | ·
Cc1nn(Cc2ccccc2)c2c1C(c1ccco1)C(C#N)=C(N)O2 (stereo not given) | · | – | – | 54.6 | – | 23.2
COc1ccc(N2C(=O)C(Cl)=C(N3CCOCC3)C2=O)cc1 | – | – | – | 74.2 | – | 8.7
O=C1C(Cl)=C(N2CCCCCC2)C(=O)N1c1ccccc1 | – | – | – | 36 | – | 28
CCOC(=S)SCC(=O)Nc1nc(-c2ccc(Br)cc2)cs1 | – | – | – | – | – | ·
Cn1ncc(Cl)c1C(=O)NN=Cc1ccccn1 | – | · | · | · | · | ·
O=C(Cc1cc(=O)[nH][nH]1)N/N=C/c1cccc2ccccc12 | · | – | – | 94 | – | 7.3
CCc1ccc(N2C(=O)C(Cl)=C(N3CCCCCC3)C2=O)cc1 | – | – | · | – | – | ·
COC(=O)c1ccc(Cl)cc1NC(=O)C=Cc1ccc(C)o1 | – | · | · | · | · | ·
Cc1ccc(-n2nc(C)c3c2OC(N)=C(C#N)C3c2ccco2)cc1 (stereo not given) | – | – | – | 69.0 | – | 10.6
CCOC(=O)C1CCN(Cc2cc(C(C)C)c(O)c(C(C)C)c2)CC1 | – | – | – | 59 | – | –

Screens as filed in PubChem.
